Assay results published in PubChem BioAssay (NCATS).
Inconclusive results are not listed. Active and inactive are the calls of the source. Calls follow the shape of the dose curve; as a rule, active = well fitted cell-killing curve with a large enough effect; inconclusive = small, poorly fitted or top-dose-only effect, or effect the other way; inactive = flat fitted curve, though single readings scatter. Where a SMILES comes first, the peptide text is derived from it.

Columns and labels:
Assay in all cases: Primary qHTS to identify gynecologic anti-cancer compounds using libraries of approved drugs and bioactive compounds (AID 1345084); also: nearly all actives have a fitted effect of over 55% in size
Conditions in all cases: Gynecologic cancer cell panel viability, ATPlite luminescence, 48 h; series mostly up to 57.5 µM
OV90 = test system: OV90
Method in brief: (§1)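 Cells, 1,000 per well, plated 16 h, then exposed 48 h at 37 C to compounds. Viability by ATPlite luminescence after 15 min at room temperature.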

PA-1 = test system: PA-1
Method in brief: as §1

SKOV3 = test system: SKOV3
Method in brief: as §1

Tov-21-G = test system: Tov-21-G
Method in brief: as §1

Tov112D = test system: Tov112D
Method in brief: as §1
% is scaled to controls: 0 for no effect and ±100 for the full control effect.

COc1ccc(CC(NC(C)=O)C(=O)O)cc1 (stereo not given)
inactive: Potency (OV90) | Potency (PA-1) | Potency (SKOV3) | Potency (Tov-21-G) | Potency (Tov112D)

CCC(C)C(N)C(=O)NCCN1CCOCC1 (stereo not given)
inactive: Potency (OV90) | Potency (PA-1) | Potency (SKOV3) | Potency (Tov-21-G) | Potency (Tov112D)

C/C=C(/C)C(=O)OC1CC(C)(C)CC2C3=CCC4C5(C)CCC(OC6OC(C)C(OC7OC(C(=O)O)C(O)C(OC8OC(CO)C(O)C(O)C8OC8OC(CO)C(O)C(O)C8O)C7O)C(O)C6O)C(C)(C)C5CCC4(C)C3(C)C(OC(=O)/C=C/C=C/C=C/CCC)C(OC(C)=O)C12CO (stereo not given)
inactive: activity change, negative = cytotoxicity (OV90) -14.1% [at 6.55 µM] | activity change, negative = cytotoxicity (PA-1) -0.509% [at 6.55 µM] | activity change, negative = cytotoxicity (SKOV3) -20.2% [at 6.55 µM] | activity change, negative = cytotoxicity (Tov-21-G) -0.72% [at 6.55 µM] | activity change, negative = cytotoxicity (Tov112D) 1.97% [at 6.55 µM]

COc1cccc2c1c(O)c(C(=O)N(C)c1ccc(C(F)(F)F)cc1)c(=O)n2C
inactive: Potency (OV90) | Potency (PA-1) | Potency (SKOV3) | Potency (Tov-21-G) | Potency (Tov112D)

CC(C)C1NC(=O)CNC(=O)C2CCCN2C(=O)C(Cc2c[nH]c3ccccc23)NC(=O)CNC(=O)C(Cc2ccc(O)cc2)NC(=O)CNC1=O (stereo not given) (cyclo(GVGYGWP); configuration not given here)
inactive: Potency (OV90) | Potency (PA-1) | Potency (SKOV3) | Potency (Tov-21-G) | Potency (Tov112D)

C=C1CC[C@]2(C(=O)O[C@@H]3O[C@H](CO)[C@@H](O)[C@H](O)[C@H]3O)CC[C@]3(C)C(=CCC4[C@@]5(C)C[C@H](O)[C@@H](O[C@@H]6O[C@H](C(=O)O)[C@@H](O)[C@H](O)[C@H]6O)[C@](C)(C=O)C5CC[C@]43C)C2C1 (stereo not given in full)
inactive: activity change, negative = cytotoxicity (OV90) 2.48% [at 11.6 µM] | activity change, negative = cytotoxicity (PA-1) 8.86% [at 11.6 µM] | activity change, negative = cytotoxicity (SKOV3) -9% [at 11.6 µM] | activity change, negative = cytotoxicity (Tov-21-G) 6.07% [at 11.6 µM] | activity change, negative = cytotoxicity (Tov112D) 5.76% [at 11.6 µM]

COc1ccc(-n2c(SCC#N)nc3sc4c(c3c2=O)CCCC4)cc1
inactive: Potency (OV90) | Potency (PA-1) | Potency (SKOV3) | Potency (Tov-21-G) | Potency (Tov112D)

COc1cc(C2Oc3c(OC)cc(/C=C/C(=O)OC4CC(O)(C(=O)O)CC(O)C4O)cc3C2CO)ccc1O (stereo not given)
inactive: Potency (OV90) | Potency (PA-1) | Potency (SKOV3) | Potency (Tov-21-G) | Potency (Tov112D)

CC(C)[C@@H](C(=O)O)N1Cc2c(cc(O)c3c2O[C@]2(C3)[C@H](C)CCC3C(C)(C)[C@H](O)[C@H](O)C[C@@]32C)C1=O (stereo not given in full)
inactive: Potency (OV90) | Potency (PA-1) | Potency (SKOV3) | Potency (Tov-21-G) | Potency (Tov112D)

C[C@@H]1O[C@@H](O[C@H]2[C@H](OC(=O)[C@]34CCC(C)(C)C[C@H]3C3=CCC5[C@@]6(C)CC[C@H](O[C@@H]7O[C@H](CO[C@@H]8OC[C@H](O)[C@H](O)[C@H]8O[C@@H]8OC[C@@H](O)[C@H](O)[C@H]8O)[C@@H](O)[C@H](O)[C@H]7O)C(C)(C)C6CC[C@@]5(C)[C@]3(C)C[C@H]4O)O[C@H](CO)[C@@H](O)[C@@H]2O)[C@H](O[C@@H]2O[C@H](CO)[C@@H](O)[C@H](O)[C@H]2O)[C@H](O)[C@H]1O[C@@H]1OC[C@@H](O)[C@H](O[C@@H]2OC[C@@H](O)[C@H](O)[C@H]2O)[C@H]1O (stereo not given in full)
inactive: activity change, negative = cytotoxicity (OV90) -1.86% [at 6.55 µM] | activity change, negative = cytotoxicity (PA-1) 1.34% [at 6.55 µM] | activity change, negative = cytotoxicity (SKOV3) 0% [at 6.55 µM] | activity change, negative = cytotoxicity (Tov-21-G) -2.86% [at 6.55 µM] | activity change, negative = cytotoxicity (Tov112D) 0.0551% [at 6.55 µM]

COc1cc(-c2ccc(O)cc2)c(OC)c(O)c1C1=CC(=O)OC1CC(=O)O (stereo not given)
inactive: Potency (OV90) | Potency (PA-1) | Potency (SKOV3) | Potency (Tov-21-G) | Potency (Tov112D)

CCC(CC)CC1(C(=O)Nc2ccccc2SC(=O)C(C)C)CCCCC1
inactive: Potency (OV90) | Potency (PA-1) | Potency (SKOV3) | Potency (Tov-21-G) | Potency (Tov112D)

CC1=CCC2C(C)(C)CCCC2(C)C1CC12OC1C(O)C(CO)=CC2O (stereo not given)
inactive: Potency (OV90) | Potency (PA-1) | Potency (SKOV3) | Potency (Tov-21-G) | Potency (Tov112D)

COC(=O)C(CC1(O)c2ccccc2N2C(=O)C(CC(C)C)NC21)n1cnc2ccccc2c1=O (stereo not given)
inactive: Potency (OV90) | Potency (PA-1) | Potency (SKOV3) | Potency (Tov-21-G) | Potency (Tov112D)

C/C(=C\C(=O)C[C@@]12C(=O)O[C@]3(C)CC[C@H]1C[C@H]23)C(N)=O
inactive: Potency (OV90) | Potency (PA-1) | Potency (SKOV3) | Potency (Tov-21-G) | Potency (Tov112D)

CC1(CO)CCCC2(C)C3COC(=O)C3=CC(O)C12 (stereo not given)
inactive: Potency (OV90) | Potency (PA-1) | Potency (SKOV3) | Potency (Tov-21-G) | Potency (Tov112D)

CC(O)C(O)/C=C/C=C/C(=O)O[C@@H]1C=C(C(=O)O)[C@](O)(CO)[C@@]2(C)CCCC(C)(C)[C@H]12 (stereo not given in full)
inactive: Potency (OV90) | Potency (PA-1) | Potency (SKOV3) | Potency (Tov-21-G) | Potency (Tov112D)
